An excerpt weighted towards active compounds, which were near 6.7% of everything screened.
T cruzi growth-1 = T. cruzi intracellular proliferation inhibitors, primary screen, cell-based, beta-gal Tulahuen parasites, NIH3T3 host, luminescence. 5.9% of 77,000 active. inhibition, % at 8.34 µM. T. cruzi beta-gal in NIH3T3, GalScreen luminescence, 90 h;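 active means mean inhibition above about 93%, with at least 55% of replicates each passing it, limit read from the data, passing the limit was not always enough; inconclusive means only one of those two conditions holds; inactive means neither condition holds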
Pf Dd2 growth = P. falciparum Dd2 growth inhibitors, primary screen, SYBR Green fluorescence, single dose replicates | 72 h; active compounds read low | activity change, % at 10 µM | 2.3% of 94,000 active; in the data active means activity change below about -80%; inconclusive means no clear call, values can overlap the other calls
C diff HTS = C. difficile growth inhibitors, primary screen, HTS; 0.25% of 86,000 active; growth activity, negative = inhibition, % at 16 µg/mL (by protocol); AID 1259249, 2017; Clostridium difficile clinical isolate growth, OD600, 24 h; active compounds read low;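 active means mean growth activity at or below -80% and every replicate also at or below -80%; inconclusive means mean at or below -80% but some replicate above -80%; inactive means mean growth activity above -80%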;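 further: 0% = DMSO wells and -100% = levofloxacin 16 µg/mL wells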
T cruzi growth-2 = T. cruzi intracellular proliferation inhibitors, confirmation, cell-based, NIH3T3 host, beta-gal parasite, luminescence, cherry-pick | 72% of 5,600 active | inhibition, % at 8.35 µM | T. cruzi beta-gal in NIH3T3, GalScreen luminescence, 90 h | shares compounds with T cruzi growth-1 | AID 651739, 2012;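 active means mean replicate inhibition above about 95% and at least 55% of replicates individually reaching it, limit read from the data; inconclusive means only one of the two criteria is met; inactive means neither criterion is met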
T cruzi growth-3 = inhibitors of intracellular T. cruzi replication, confirmation, NIH3T3 host cells, beta-gal parasites, cherry-pick, set 2. shares compounds with T cruzi growth-1. AID 651740, 2012. T. cruzi beta-gal in NIH3T3, GalScreen luminescence, 90 h. 21% of 5,600 active. inhibition, % at 2.09 µM;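 active means mean inhibition above about 95%, with at least 55% of replicates also reaching it, limit read from the data; inconclusive means meets just one of the two conditions; inactive means meets neither condition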;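 further: plate controls were neutral control median for no effect and positive control median for full effect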
3T3 cytotox = cytotoxicity in mouse NIH/3T3 fibroblasts, confirmation, cytotoxicity control for T. cruzi proliferation inhibitor project, cell-based, cherry-pick, single point. shares compounds with T cruzi growth-1. NIH/3T3 viability, CellTiter-Glo ATP luminescence, 90 h. cytotoxicity (signal decrease), % at 8.35 µM. 14% of 5,600 active;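 active means mean signal decrease across replicates above about 35% based on untreated-well scatter, with enough replicates individually passing, limit read from the data; inconclusive means no rule stated though some were filed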;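 further: 0% = median of neutral control wells and 100% = median of positive control wells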
3T3 cytotox 2 = NIH/3T3 fibroblast cytotoxicity, confirmation, cytotoxicity control, cell-based, cherry-pick, single point, set 2; NIH/3T3 viability, CellTiter-Glo ATP luminescence, 90 h; shares compounds with T cruzi growth-1; inhibition, % at 24.9 µM; 56% of 5,600 active;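 active means mean loss of cell viability signal at or above a set limit, and enough replicates individually reaching it; inconclusive means meets only the mean limit or only the replicate share; inactive means meets neither condition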;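 further: 0% = median of neutral control wells and 100% = median of positive control wells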
* hit, by the source's call.

For COc1ccccc1-c1ccc2n(c1=O)C[C@@H]1[C@@H](CO)[C@H](C(=O)NCc3ccccn3)[C@H]2N1C the results were Pf Dd2 growth 44 and C diff HTS -2.
Screening C[C@H]1CN([C@@H](C)CO)C(=O)c2cc(C#Cc3ccccc3F)cnc2O[C@@H]1CN(C)S(C)(=O)=O returned T cruzi growth-1 70 and Pf Dd2 growth -20.
`C[C@@H]1CN([C@@H](C)CO)C(=O)c2cc(NC(=O)Nc3ccccc3)ccc2O[C@@H](C)CCCCO[C@@H]1CN(C)Cc1ccc2c(c1)OCO2` gave T cruzi growth-1 97*, Pf Dd2 growth inconclusive, C diff HTS 5, T cruzi growth-2 101*, T cruzi growth-3 37, 3T3 cytotox 42* and 3T3 cytotox 2 34*.
For COc1ccc(C#Cc2ccc3c(c2)O[C@@H](CN(C)C(=O)NC2CCCCC2)[C@@H](C)CN([C@H](C)CO)S3(=O)=O)cc1 the results were T cruzi growth-1 inconclusive, Pf Dd2 growth -81*, C diff HTS 3, T cruzi growth-2 95*, T cruzi growth-3 113*, 3T3 cytotox -11 and 3T3 cytotox 2 18.
Screening C[C@H]1CN([C@@H](C)CO)C(=O)c2c(c3ccccc3n2C)-c2ccccc2CO[C@H]1CN(C)C(=O)Nc1ccc2c(c1)OCO2 returned T cruzi growth-1 72, Pf Dd2 growth -63 and C diff HTS 8.
`COc1ccc(S(=O)(=O)N2CCCCN3[C@H](CO)[C@H](c4ccc(C#CCC(C)C)cc4)[C@H]3C2)cc1` gave T cruzi growth-1 55, Pf Dd2 growth -72 and C diff HTS 7.
O=C(N[C@H]1CC[C@@H](CCn2cc(-c3ccccc3F)nn2)O[C@H]1CO)c1ccc2c(c1)OCO2 was read as T cruzi growth-1 112*, Pf Dd2 growth -57, T cruzi growth-2 10, T cruzi growth-3 3, 3T3 cytotox -2 and 3T3 cytotox 2 22.
Screening Cc1ccccc1-c1ccc([C@H]2[C@H](CO)N3CCCCN(C(=O)Nc4ccc(F)cc4)C[C@@H]23)cc1 returned T cruzi growth-1 109*, Pf Dd2 growth -41, C diff HTS 53, T cruzi growth-2 96*, T cruzi growth-3 88, 3T3 cytotox 42* and 3T3 cytotox 2 106*.
Screening C[C@@H]1CCCCO[C@@H](CN(C)Cc2ccc(Cl)c(Cl)c2)[C@@H](C)CN([C@@H](C)CO)C(=O)c2cc(NC(=O)Nc3ccc4c(c3)OCO4)ccc2O1 returned T cruzi growth-1 98, Pf Dd2 growth -32 and C diff HTS 6.
Screening COc1ccc(S(=O)(=O)N(C)C[C@H]2OCCCC[C@H](C)Oc3ccc(NC(=O)C4CCCCC4)cc3C(=O)N([C@@H](C)CO)C[C@H]2C)cc1 returned T cruzi growth-1 57, Pf Dd2 growth inconclusive and C diff HTS 3.
COc1ccc(NC(=O)N2CCCCN3[C@H](C2)[C@@H](c2ccc(C#Cc4ccccn4)cc2)[C@@H]3CO)cc1 was read as T cruzi growth-1 103*, Pf Dd2 growth -16, C diff HTS -1, T cruzi growth-2 103*, T cruzi growth-3 94, 3T3 cytotox 9 and 3T3 cytotox 2 38*.
For C[C@@H]1CN([C@H](C)CO)C(=O)Cc2cc(NC(=O)Cc3ccccc3)ccc2O[C@@H]1CN(C)S(C)(=O)=O the results were T cruzi growth-1 29, Pf Dd2 growth 13 and C diff HTS 1.
Screening CC=Cc1ccc2n(c1=O)C[C@@H]1[C@@H](CO)[C@H](C(=O)NCCc3cn(C)cn3)N(C(=O)CC)[C@H]21 (mixture of isomers) returned Pf Dd2 growth 17 and C diff HTS -3.
CN(C)CC(=O)N1CCCCN2[C@H](CO)[C@H](c3ccc(-c4cccnc4)cc3)[C@H]2C1 was read as T cruzi growth-1 108*, Pf Dd2 growth -52, C diff HTS 5, T cruzi growth-2 70, T cruzi growth-3 1, 3T3 cytotox -6 and 3T3 cytotox 2 2.
`COc1ccc2c3c([nH]c2c1)[C@H](CO)N(S(=O)(=O)c1ccccc1)CC31CCN(C)CC1` gave Pf Dd2 growth -46 and C diff HTS 2.
COc1ccc(NC(=O)Nc2cccc3c2O[C@@H](CN(C)Cc2ccc4c(c2)OCO4)[C@H](C)CN([C@H](C)CO)C3=O)cc1 was read as T cruzi growth-1 -38, Pf Dd2 growth 2 and C diff HTS 2.
C[C@@H]1CN([C@@H](C)CO)C(=O)c2cc(NC(=O)C3CC3)ccc2O[C@H]1CN(C)Cc1ccc(Oc2ccccc2)cc1 was read as T cruzi growth-1 57, Pf Dd2 growth -27 and C diff HTS 0.
Screening COc1ccc(S(=O)(=O)N(C)C[C@@H]2OCCCC[C@H](C)Oc3ccc(NC(=O)NC4CCCCC4)cc3C(=O)N([C@H](C)CO)C[C@@H]2C)cc1 returned T cruzi growth-1 102, Pf Dd2 growth -66 and C diff HTS 0.
`COc1cccc(NC(=O)N(C)C[C@@H]2Oc3cc(-c4ccccc4OC)ccc3S(=O)(=O)N([C@@H](C)CO)C[C@@H]2C)c1` gave Pf Dd2 growth -51 and C diff HTS -4.
`C[C@H](C(=O)N(C)C[C@H]1OCc2ccccc2-c2c(n(C)c3ccccc23)C(=O)N([C@@H](C)CO)C[C@H]1C)c1ccccc1` gave Pf Dd2 growth -78 and C diff HTS 0.
Screening C[C@@H]1CN([C@H](C)CO)S(=O)(=O)c2ccc(C#Cc3ccccc3)cc2O[C@H]1CN(C)S(=O)(=O)c1cn(C)cn1 returned T cruzi growth-1 99*, Pf Dd2 growth -86*, C diff HTS -4, T cruzi growth-2 107*, T cruzi growth-3 37, 3T3 cytotox 67* and 3T3 cytotox 2 51*.
For COc1ccc(S(=O)(=O)N(C)C[C@H]2OCCCC[C@@H](C)Oc3ccc(NC(=O)Nc4ccc(C(F)(F)F)cc4)cc3C(=O)N([C@H](C)CO)C[C@@H]2C)cc1 the results were T cruzi growth-1 87, Pf Dd2 growth -79 and C diff HTS 3.
For CNC[C@H]1OCCCC[C@@H](C)Oc2ccc(NC(=O)CCC(F)(F)F)cc2C(=O)N([C@@H](C)CO)C[C@@H]1C the results were T cruzi growth-1 -14, Pf Dd2 growth 29 and C diff HTS -4.

Compound activity deposited in PubChem by Broad Institute.
